Measurements from the supplement of paper PMC11634586.
Where a name gives a salt, the structure may show the parent alone. Values without a mark were called inactive.

test system: NCI-H1688; experiment: inhibition of cell viability relative to untreated control (fraction); higher = stronger growth inhibition, active = 0.5 or more; details: 30 µM; 24 h
Procedure: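 Natural product library (TargetMol, 640 compounds) screened on NCI-H1688 SCLC cells at 30 µM for 24 h; viability by CCK-8 absorbance at 450 nm, normalised to untreated control and expressed as inhibition rate (fraction). Compounds with >50% reduction in viability were selected as hits.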

| Compound | inhibition of cell viability |
| --- | --- |
| C[C@]12CC[C@@H]3c4ccc(O)cc4CC[C@H]3[C@@H]1CCC2=O [Aquacrine] | 0.0269 |
| O=c1ccc2ccc(O)cc2o1 [7-Hydroxycoumarin] | -0.0276 |
| O=C(O)c1cccnc1 [Nicotinic acid] | 0.0212 |
| OCc1c[nH]c2ccccc12 [Indole-3-carbinol] | 0.0235 |
| C[N+](C)(C)CC(=O)O [Betaine] | 0.299 |
| CC(=O)OCC(=O)[C@@]1(O)CC[C@H]2[C@@H]3CCC4=CC(=O)C=C[C@]4(C)[C@@]3(Cl)[C@@H](Cl)C[C@@]21C [Dichlorisone Acetate] | -0.129 |
| CC(=O)Oc1cc(C)c(OC(C)=O)c2ccccc12 [Menadiol Diacetate] | 0.384 |
| Cn1c(=O)c2c(ncn2CC(=O)O)n(C)c1=O [Theophylline-7-acetic acid] | -0.159 |
| CC[C@@H]1C(=O)OC[C@@H]1Cc1cncn1C [(+)-Pilocarpine hydrochloride] | 0.197 |
| Nc1nc(=O)c2nc(CNc3ccc(C(=O)N[C@@H](CCC(=O)O)C(=O)O)cc3)cnc2[nH]1 [Folic acid] | -0.206 |
| CC1(C)C2CC[C@@]3(C)[C@@H](C(=O)C=C4[C@@H]5C[C@](C)(C(=O)O)CC[C@@]5(C)CC[C@@]43C)[C@]2(C)CC[C@H]1O (stereo not given in full) [Glycyrrhetinic acid(Enoxolone)] | -0.198 |
| COc1ccc(-c2cc(=O)c3c(O)c(OC)c(O)cc3o2)cc1OC [Eupatilin] | 0.345 |
| CC1=CC(=O)CC(C)(C)C1=O [Ketoisophorone] | -0.175 |
| C[C@H](CCC(=O)O)[C@H]1CC[C@H]2[C@@H]3C[C@H](O)[C@@H]4C[C@H](O)CC[C@]4(C)[C@H]3CC[C@]12C [Hyodeoxycholic acid (HDCA)] | -0.163 |
| CC(C)=CCCC(C)CCO (stereo not given) [Citronellol] | 0.283 |
| OC[C@@H](O)[C@@H](O)CO [Erythritol] | 0.038 |
| CC1OC(OC2C(OC3CCC4(C)C(CCC5(C)C4CC=C4C6CC(C)(C)CCC6(C(=O)OC6OC(COC7OC(CO)C(O)C(O)C7O)C(O)C(O)C6O)CCC45C)C3(C)CO)OCC(O)C2O)C(O)C(O)C1O (stereo not given) [Dipsacoside B] | 0.235 |
| OC[C@H]1OC(O)[C@@H](O)[C@@H](O)[C@@H]1O (stereo not given in full) [Mannose] | 0.0629 |
| CCCCCCCCCCCCCCCCCCCCCCCCCCCCCCO | 0.22 |
| O=c1c(O)c(-c2ccc(O)cc2)oc2cc(O)cc(O)c12 [Kaempferol] | -0.00334 |

| Compound | inhibition of cell viability |
| --- | --- |
| O=C1c2cccc(O)c2C(=O)c2c(O)cccc21 [Antrapurol] | 0.783 (active) |
| COc1ccc([C@@H]2CC(=O)c3c(O)cc(O[C@@H]4O[C@H](CO)[C@@H](O)[C@H](O)[C@H]4O[C@@H]4O[C@@H](C)[C@H](O)[C@@H](O)[C@H]4O)cc3O2)cc1O [Neohesperidin] | 0.00547 |
| N[C@@H]1CONC1=O [D-Cycloserine] | 0.0589 |
| CC1=C(/C=C/C(C)=C/C=C/C(C)=C/C(=O)O)C(C)(C)CCC1 [Tretinoin] | 0.00396 |
| O=C(O)c1cc(O)c2c(c1)[C@H]([C@H]1c3cc(C(=O)O)cc(O)c3C(=O)c3c(O[C@@H]4O[C@H](CO)[C@@H](O)[C@H](O)[C@H]4O)cccc31)c1cccc(O[C@@H]3O[C@H](CO)[C@@H](O)[C@H](O)[C@H]3O)c1C2=O [Sennoside A] | 0.0197 |
| CCCCCC1C(=O)CCC1CC(=O)OC (stereo not given) [Methyl Dihydrojasmonate;Hedione] | -0.235 |
| C/C=C/c1ccc(OC)cc1 [Trans-Anethole] | -0.146 |
| COc1cc2c(cc1OC)[C@@H]1Cc3ccc(OC)c(OC)c3CN1CC2 [Tetrahydropalmatine] | 0.242 |
| O=c1c(-c2ccc(O)cc2)coc2cc(O)cc(O)c12 [Genistein] | 0.7 (active) |
| C[C@@H]1O[C@@H](O[C@H]2[C@H](O[C@H]3CC[C@@]4(C)[C@@H](CC[C@]5(C)[C@@H]4CC=C4[C@@H]6CC(C)(C)CC[C@]6(C(=O)O[C@@H]6O[C@H](CO[C@@H]7O[C@H](CO)[C@@H](O)[C@H](O)[C@H]7O)[C@@H](O)[C@H](O)[C@H]6O)CC[C@]45C)[C@]3(C)CO)OC[C@H](O)[C@@H]2O)[C@H](O)[C@H](O[C@@H]2O[C@H](CO)[C@@H](O[C@@H]3O[C@H](CO)[C@@H](O)[C@H](O)[C@H]3O)[C@H](O)[C@H]2O)[C@H]1O [Macranthoidin B] | 0.21 |
| COc1ccc2cc1Oc1ccc(cc1)C[C@H]1c3c(cc4c(c3Oc3cc5c(cc3OC)CCN(C)[C@@H]5C2)OCO4)CCN1C [Cepharanthine] | 1.01 (active) |
| C/C=C\c1ccc(OC)cc1 [cis-Anethol] | -0.182 |
| COc1cc(O)cc(OC)c1OC [3,4,5-Trimethoxyphenol] | 0.0652 |
| COc1cc(C2Oc3cc([C@H]4Oc5cc(O)cc(O)c5C(=O)[C@@H]4O)ccc3OC2CO)ccc1O (stereo not given in full) [Silymarin] | 0.221 |
| O=C(O)C(O)Cc1ccc(O)c(O)c1 (stereo not given) [Sodium Danshensu] | -0.0463 |
| C/C=C1\[C@H]2C=C(C)C[C@]1(N)c1ccc(=O)[nH]c1C2 [(-)-Huperzine A (HupA)] | 0.178 |
| C[N+](C)(C)CC(=O)O [Betaine hydrochloride] | -0.247 |
| C[C@H](CCC(=O)O)[C@H]1CC[C@H]2[C@@H]3[C@H](O)C[C@@H]4C[C@H](O)CC[C@]4(C)[C@H]3C[C@H](O)[C@]12C [Cholic Acid] | -0.419 |
| C[C@H](CCC(=O)NCCS(=O)(=O)O)[C@H]1CC[C@H]2[C@@H]3[C@H](O)C[C@@H]4C[C@H](O)CC[C@]4(C)[C@H]3C[C@H](O)[C@]12C [Taurocholic acid sodium salt hydrate] | -0.0242 |
| O=C(O)c1cc(O)c2c(c1)[C@@H]([C@H]1c3cc(C(=O)O)cc(O)c3C(=O)c3c(O[C@@H]4O[C@H](CO)[C@@H](O)[C@H](O)[C@H]4O)cccc31)c1cccc(O[C@@H]3O[C@H](CO)[C@@H](O)[C@H](O)[C@H]3O)c1C2=O [Sennoside B] | -0.103 |
